# Measurements published in article PMC7862700, “An all-to-all approach to the identification of sequence-specific readers for epigenetic DNA modifications on cytosine”.
# Assays:
# Test in all cases: DAPPL (digital affinity profiling via proximity ligation, sequencing); 10 mM Tris-HCl pH 7.5, 50 mM NaCl, 1 mM DTT, 4% glycerol, room temperature, 30 min; GST-TFs on glutathione beads, 16-mer random dsDNA library, 0.1% formaldehyde crosslink after washing; high values mean tight binding
# FEV = biological target: T1, FEV (Homo sapiens, UniProt Q99581 1-238); conditions: protein: recombinant; tags: N-terminal GST; dsDNA, one strand shown
# T1 sequence: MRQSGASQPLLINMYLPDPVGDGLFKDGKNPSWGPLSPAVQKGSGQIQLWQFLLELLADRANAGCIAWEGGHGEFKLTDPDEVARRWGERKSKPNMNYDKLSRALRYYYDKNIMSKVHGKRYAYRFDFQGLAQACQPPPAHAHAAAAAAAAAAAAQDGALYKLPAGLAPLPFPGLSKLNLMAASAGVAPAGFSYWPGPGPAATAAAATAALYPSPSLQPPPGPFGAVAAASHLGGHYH
# Outline: (§1)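 Yeast served to express human transcription factors as GST fusions, which were then captured on glutathione beads and labelled with DNA barcodes. Pooled with a tag-only sample, they were incubated with 200 nmole of a 16-mer random double-stranded DNA library for 30 min at room temperature in Tris/NaCl/DTT/glycerol buffer, washed, crosslinked with 0.1% formaldehyde, ligated by proximity, amplified by PCR and sequenced. Dividing each hexamer's read frequency for a factor by its frequency for the tag-only sample gives the binding signal.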
# ETV5 = ETV5 (Homo sapiens, UniProt P41161 1-510); conditions: protein: recombinant; tags: N-terminal GST; dsDNA, one strand shown
# Sequence of ETV5 (P41161 whole entry): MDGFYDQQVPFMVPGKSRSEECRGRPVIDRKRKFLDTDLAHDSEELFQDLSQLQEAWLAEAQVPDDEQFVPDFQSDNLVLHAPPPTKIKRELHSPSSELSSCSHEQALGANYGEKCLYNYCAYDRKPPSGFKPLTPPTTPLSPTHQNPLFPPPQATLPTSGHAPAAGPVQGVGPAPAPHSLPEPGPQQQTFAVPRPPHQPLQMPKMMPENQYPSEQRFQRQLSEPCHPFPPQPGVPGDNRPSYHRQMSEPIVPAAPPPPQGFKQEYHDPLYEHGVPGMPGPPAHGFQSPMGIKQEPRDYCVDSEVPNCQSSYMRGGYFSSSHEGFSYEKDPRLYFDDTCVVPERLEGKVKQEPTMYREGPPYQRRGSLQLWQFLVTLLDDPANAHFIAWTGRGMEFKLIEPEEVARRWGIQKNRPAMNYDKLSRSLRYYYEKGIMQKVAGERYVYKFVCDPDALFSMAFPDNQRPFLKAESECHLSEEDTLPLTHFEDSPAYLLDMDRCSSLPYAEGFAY
# Outline: as §1
# HSF1 = HSF1 (Homo sapiens, UniProt Q00613 1-529); conditions: protein: recombinant; tags: N-terminal GST; chain copies: 3; dsDNA, one strand shown
# Sequence of HSF1 (Q00613 whole entry): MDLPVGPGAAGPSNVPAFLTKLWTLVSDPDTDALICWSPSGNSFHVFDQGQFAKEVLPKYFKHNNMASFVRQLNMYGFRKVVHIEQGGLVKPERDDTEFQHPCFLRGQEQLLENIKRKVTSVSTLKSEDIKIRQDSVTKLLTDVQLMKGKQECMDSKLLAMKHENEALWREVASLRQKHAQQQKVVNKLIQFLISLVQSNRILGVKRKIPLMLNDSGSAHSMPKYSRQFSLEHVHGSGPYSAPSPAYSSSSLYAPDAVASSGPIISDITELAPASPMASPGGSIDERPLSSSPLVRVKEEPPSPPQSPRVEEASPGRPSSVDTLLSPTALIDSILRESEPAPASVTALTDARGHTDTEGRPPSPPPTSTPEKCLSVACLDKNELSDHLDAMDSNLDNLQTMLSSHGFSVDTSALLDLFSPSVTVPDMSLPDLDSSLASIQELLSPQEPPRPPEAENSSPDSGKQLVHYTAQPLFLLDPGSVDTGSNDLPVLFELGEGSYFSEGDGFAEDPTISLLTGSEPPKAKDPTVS
# Outline: as §1
# SPIC = biological target: T2, SPIC (Homo sapiens, UniProt Q8N5J4 1-248); conditions: protein: recombinant; tags: N-terminal GST; dsDNA, one strand shown
# T2 sequence: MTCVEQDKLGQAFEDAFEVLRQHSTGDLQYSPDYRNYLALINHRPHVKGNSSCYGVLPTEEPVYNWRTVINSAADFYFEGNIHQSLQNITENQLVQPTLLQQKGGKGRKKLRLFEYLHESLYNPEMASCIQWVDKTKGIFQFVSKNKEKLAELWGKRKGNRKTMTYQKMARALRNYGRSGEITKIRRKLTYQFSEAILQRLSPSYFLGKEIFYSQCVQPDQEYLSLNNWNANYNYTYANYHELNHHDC
# Outline: as §1
# ELF4 = ELF4 (Homo sapiens, UniProt Q99607 1-663); conditions: protein: recombinant; tags: N-terminal GST; dsDNA, one strand shown
# Sequence of ELF4 (Q99607 whole entry): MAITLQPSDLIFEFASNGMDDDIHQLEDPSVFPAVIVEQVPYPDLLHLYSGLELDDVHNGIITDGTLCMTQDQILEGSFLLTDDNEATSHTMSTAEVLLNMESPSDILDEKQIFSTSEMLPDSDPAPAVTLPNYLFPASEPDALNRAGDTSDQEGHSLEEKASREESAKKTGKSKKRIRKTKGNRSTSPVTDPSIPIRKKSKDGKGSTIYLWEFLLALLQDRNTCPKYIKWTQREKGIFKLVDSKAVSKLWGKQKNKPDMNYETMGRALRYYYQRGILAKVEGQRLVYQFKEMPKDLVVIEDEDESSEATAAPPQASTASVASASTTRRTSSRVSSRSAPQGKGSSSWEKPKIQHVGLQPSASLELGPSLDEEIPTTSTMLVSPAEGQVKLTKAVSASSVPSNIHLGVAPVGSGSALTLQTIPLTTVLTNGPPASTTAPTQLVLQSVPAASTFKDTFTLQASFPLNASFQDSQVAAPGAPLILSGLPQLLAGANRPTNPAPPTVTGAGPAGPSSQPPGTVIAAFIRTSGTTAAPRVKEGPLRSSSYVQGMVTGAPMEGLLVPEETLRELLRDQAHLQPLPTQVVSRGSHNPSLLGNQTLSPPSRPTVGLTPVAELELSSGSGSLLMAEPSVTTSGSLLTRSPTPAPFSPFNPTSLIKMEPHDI
# Outline: as §1
# ELK4 = biological target: T3, ELK4 (Homo sapiens, UniProt P28324-2 1-405); conditions: protein: recombinant; tags: N-terminal GST; dsDNA, one strand shown
# T3 sequence: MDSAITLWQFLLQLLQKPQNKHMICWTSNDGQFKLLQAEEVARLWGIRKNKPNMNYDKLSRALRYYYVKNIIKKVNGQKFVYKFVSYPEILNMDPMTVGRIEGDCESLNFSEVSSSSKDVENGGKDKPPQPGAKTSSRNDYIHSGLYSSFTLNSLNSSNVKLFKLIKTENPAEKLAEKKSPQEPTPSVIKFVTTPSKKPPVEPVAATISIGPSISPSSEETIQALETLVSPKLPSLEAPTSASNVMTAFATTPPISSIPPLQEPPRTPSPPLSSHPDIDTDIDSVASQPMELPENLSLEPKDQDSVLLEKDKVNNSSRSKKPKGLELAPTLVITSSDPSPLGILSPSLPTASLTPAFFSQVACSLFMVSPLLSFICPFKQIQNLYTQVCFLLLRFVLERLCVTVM
# Outline: as §1
# ETV2 = biological target: T4, ETV2 (Homo sapiens, UniProt O00321 1-342); conditions: protein: recombinant; tags: N-terminal GST; dsDNA, one strand shown
# T4 sequence: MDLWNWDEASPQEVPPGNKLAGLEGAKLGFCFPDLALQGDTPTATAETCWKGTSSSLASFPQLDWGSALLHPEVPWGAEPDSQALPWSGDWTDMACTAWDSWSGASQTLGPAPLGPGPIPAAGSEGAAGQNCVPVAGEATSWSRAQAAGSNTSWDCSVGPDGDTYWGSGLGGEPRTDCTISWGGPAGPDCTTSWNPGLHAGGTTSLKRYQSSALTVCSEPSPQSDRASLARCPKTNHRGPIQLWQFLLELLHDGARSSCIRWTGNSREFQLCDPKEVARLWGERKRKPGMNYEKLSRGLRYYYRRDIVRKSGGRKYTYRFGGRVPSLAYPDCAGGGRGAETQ
# Outline: as §1
# ELF3 = biological target: T5, ELF3 (Homo sapiens, UniProt P78545 1-371); conditions: protein: recombinant; tags: N-terminal GST; dsDNA, one strand shown
# T5 sequence: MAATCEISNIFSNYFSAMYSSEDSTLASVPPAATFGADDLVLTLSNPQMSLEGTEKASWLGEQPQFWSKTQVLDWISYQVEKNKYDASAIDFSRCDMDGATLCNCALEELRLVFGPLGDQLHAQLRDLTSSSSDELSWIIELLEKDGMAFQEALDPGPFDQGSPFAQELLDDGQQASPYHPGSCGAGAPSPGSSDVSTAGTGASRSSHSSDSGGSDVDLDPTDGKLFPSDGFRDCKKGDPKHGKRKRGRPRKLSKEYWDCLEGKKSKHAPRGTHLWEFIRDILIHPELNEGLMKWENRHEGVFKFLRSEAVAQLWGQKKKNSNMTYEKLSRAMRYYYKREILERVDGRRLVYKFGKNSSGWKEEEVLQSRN
# Outline: as §1
# ETV1 = ETV1 (Homo sapiens, UniProt P50549 1-477); conditions: protein: recombinant; tags: N-terminal GST; dsDNA, one strand shown
# Sequence of ETV1 (P50549 whole entry): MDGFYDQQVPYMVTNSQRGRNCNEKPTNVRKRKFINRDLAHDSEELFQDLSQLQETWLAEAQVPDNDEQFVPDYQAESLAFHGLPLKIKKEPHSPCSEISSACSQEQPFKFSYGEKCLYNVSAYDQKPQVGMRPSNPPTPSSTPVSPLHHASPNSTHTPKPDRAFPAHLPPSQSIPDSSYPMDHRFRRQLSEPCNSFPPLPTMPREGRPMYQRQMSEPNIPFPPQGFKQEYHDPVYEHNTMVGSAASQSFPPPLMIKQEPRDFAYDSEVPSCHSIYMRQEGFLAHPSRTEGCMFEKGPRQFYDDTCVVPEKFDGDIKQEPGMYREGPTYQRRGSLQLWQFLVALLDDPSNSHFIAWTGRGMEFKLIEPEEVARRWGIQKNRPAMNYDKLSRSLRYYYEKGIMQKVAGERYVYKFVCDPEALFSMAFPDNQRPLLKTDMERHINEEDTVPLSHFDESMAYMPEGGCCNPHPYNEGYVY
# Outline: as §1
# ERF = biological target: T6, ERF (Homo sapiens, UniProt P50548 1-548); conditions: protein: recombinant; tags: N-terminal GST; dsDNA, one strand shown
# T6 sequence: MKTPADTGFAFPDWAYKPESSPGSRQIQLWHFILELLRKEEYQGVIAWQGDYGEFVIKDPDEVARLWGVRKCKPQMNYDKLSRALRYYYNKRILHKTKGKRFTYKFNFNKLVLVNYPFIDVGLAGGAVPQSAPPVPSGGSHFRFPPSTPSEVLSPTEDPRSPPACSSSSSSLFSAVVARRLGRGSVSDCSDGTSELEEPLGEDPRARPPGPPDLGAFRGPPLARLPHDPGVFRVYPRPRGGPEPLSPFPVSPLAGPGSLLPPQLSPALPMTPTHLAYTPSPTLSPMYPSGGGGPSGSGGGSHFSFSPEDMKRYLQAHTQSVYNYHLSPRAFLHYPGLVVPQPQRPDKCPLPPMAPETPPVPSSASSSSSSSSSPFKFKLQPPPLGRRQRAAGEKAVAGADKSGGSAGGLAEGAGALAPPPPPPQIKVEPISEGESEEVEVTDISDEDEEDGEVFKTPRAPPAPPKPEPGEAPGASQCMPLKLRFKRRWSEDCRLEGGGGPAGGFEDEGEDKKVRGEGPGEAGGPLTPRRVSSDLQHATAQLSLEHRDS
# Outline: as §1
# ETV3L = biological target: T7, ETV3L (Homo sapiens, UniProt Q6ZN32 1-361); conditions: protein: recombinant; tags: N-terminal GST; dsDNA, one strand shown
# T7 sequence: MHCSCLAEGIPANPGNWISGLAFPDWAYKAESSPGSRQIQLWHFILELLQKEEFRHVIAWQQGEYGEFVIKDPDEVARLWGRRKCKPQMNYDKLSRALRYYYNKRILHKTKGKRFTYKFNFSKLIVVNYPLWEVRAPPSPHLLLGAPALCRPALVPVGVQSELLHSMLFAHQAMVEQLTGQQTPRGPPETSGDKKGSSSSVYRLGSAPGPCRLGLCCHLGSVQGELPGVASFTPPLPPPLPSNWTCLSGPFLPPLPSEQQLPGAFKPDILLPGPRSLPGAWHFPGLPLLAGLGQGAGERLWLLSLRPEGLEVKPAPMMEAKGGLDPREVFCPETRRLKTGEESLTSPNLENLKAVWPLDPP
# Outline: as §1
# ETS2 = biological target: T8, ETS2 (Homo sapiens, UniProt P15036 1-469); conditions: protein: recombinant; tags: N-terminal GST; dsDNA, one strand shown
# T8 sequence: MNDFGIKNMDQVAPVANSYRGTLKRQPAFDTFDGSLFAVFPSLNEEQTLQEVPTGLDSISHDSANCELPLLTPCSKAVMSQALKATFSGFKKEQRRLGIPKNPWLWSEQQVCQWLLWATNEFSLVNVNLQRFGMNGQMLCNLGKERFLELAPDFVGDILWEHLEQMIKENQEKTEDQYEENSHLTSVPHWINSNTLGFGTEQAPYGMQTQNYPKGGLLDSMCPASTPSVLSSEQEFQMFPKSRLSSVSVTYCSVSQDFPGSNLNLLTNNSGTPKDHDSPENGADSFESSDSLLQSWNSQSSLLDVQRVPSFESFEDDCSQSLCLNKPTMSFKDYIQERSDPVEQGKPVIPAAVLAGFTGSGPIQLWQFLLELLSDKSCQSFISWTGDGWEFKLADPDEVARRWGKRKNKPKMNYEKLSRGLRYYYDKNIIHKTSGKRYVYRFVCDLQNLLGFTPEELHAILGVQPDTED
# Outline: as §1
# SPDEF = biological target: T9, SPDEF (Homo sapiens, UniProt O95238 1-335); conditions: protein: recombinant; tags: N-terminal GST; dsDNA, one strand shown
# T9 sequence: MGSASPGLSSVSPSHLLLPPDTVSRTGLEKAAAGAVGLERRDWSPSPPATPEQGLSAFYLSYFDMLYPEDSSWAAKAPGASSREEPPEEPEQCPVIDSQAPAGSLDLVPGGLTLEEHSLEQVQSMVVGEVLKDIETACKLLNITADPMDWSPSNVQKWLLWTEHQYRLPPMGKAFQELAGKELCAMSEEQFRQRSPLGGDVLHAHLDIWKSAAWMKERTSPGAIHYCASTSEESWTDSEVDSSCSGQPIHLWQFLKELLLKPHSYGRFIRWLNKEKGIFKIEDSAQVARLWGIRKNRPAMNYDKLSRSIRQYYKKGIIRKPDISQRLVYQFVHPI
# Outline: as §1
# ETV7 = biological target: T10, ETV7 (Homo sapiens, UniProt Q9Y603 1-341); conditions: protein: recombinant; tags: N-terminal GST; dsDNA, one strand shown
# T10 sequence: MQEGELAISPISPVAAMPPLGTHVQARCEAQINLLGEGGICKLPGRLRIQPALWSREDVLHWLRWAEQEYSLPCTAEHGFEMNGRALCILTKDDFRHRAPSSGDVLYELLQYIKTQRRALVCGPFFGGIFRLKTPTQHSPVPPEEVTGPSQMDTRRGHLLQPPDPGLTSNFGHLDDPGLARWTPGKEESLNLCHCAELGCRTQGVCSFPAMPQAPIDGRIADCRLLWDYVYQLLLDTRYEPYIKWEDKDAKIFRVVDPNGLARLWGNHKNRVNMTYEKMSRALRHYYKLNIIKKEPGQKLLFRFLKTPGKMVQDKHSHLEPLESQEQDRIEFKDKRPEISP
# Outline: as §1
# ELF5 = biological target: T11, ELF5 (Homo sapiens, UniProt Q9UKW6-2 1-255); conditions: protein: recombinant; tags: N-terminal GST; dsDNA, one strand shown
# T11 sequence: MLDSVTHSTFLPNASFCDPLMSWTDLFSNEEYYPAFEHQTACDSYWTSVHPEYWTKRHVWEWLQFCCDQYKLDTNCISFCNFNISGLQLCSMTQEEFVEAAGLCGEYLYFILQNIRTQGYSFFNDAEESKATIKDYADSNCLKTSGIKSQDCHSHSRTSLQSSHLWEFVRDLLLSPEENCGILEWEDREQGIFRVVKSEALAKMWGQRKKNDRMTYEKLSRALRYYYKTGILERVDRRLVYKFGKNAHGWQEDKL
# Outline: as §1
# ETV6 = ETV6 (Homo sapiens, UniProt P41212 1-452); conditions: protein: recombinant; tags: N-terminal GST; dsDNA, one strand shown
# Sequence of ETV6 (P41212 whole entry): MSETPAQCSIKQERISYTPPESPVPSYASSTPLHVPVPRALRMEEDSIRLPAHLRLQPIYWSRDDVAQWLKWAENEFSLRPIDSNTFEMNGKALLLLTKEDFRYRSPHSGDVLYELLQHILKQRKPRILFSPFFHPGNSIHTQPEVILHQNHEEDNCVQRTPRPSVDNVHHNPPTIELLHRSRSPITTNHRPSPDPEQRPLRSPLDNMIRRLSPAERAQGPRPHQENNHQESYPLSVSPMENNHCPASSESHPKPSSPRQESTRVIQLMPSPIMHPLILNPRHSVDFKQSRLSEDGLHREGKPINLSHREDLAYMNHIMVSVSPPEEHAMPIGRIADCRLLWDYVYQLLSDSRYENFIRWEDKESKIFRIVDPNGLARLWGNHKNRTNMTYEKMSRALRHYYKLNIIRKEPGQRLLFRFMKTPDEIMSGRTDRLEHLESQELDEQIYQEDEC
# Outline: as §1
sequence,measurement,setting,value
TGCGTA,binding signal,FEV,"1.06 fold enrichment (6-mer frequency, TF over GST control)"
same,binding signal,ETV5,"1.12 fold enrichment (6-mer frequency, TF over GST control)"
same,binding signal,HSF1,"1.06 fold enrichment (6-mer frequency, TF over GST control)"
same,binding signal,SPIC,"1.11 fold enrichment (6-mer frequency, TF over GST control)"
same,binding signal,ELF4,"1.08 fold enrichment (6-mer frequency, TF over GST control)"
same,binding signal,ELK4,"1.27 fold enrichment (6-mer frequency, TF over GST control)"
same,binding signal,ETV2,"1.21 fold enrichment (6-mer frequency, TF over GST control)"
same,binding signal,ELF3,"1.01 fold enrichment (6-mer frequency, TF over GST control)"
same,binding signal,ETV1,"1.24 fold enrichment (6-mer frequency, TF over GST control)"
same,binding signal,ERF,"1.15 fold enrichment (6-mer frequency, TF over GST control)"
same,binding signal,ETV3L,"1.17 fold enrichment (6-mer frequency, TF over GST control)"
same,binding signal,ETS2,"1.19 fold enrichment (6-mer frequency, TF over GST control)"
same,binding signal,SPDEF,"1.12 fold enrichment (6-mer frequency, TF over GST control)"
same,binding signal,ETV7,"1.01 fold enrichment (6-mer frequency, TF over GST control)"
same,binding signal,ELF5,"1.1 fold enrichment (6-mer frequency, TF over GST control)"
same,binding signal,ETV6,"1.11 fold enrichment (6-mer frequency, TF over GST control)"
